The values that follow come from PubChem BioAssay (EPA / NIEHS).

Structures are written as SMILES. Inconclusive results are not listed. The source made the active and inactive calls. The calls were made as follows: active = hit-call score of the fitted dose curve at least 0.9, where 1 is the maximum; inconclusive = response in the unintended direction; inactive = score below 0.9.

Sequence of Estrogen receptor beta (Homo sapiens) (Q92731 whole entry, looked up, the tested form may be a part): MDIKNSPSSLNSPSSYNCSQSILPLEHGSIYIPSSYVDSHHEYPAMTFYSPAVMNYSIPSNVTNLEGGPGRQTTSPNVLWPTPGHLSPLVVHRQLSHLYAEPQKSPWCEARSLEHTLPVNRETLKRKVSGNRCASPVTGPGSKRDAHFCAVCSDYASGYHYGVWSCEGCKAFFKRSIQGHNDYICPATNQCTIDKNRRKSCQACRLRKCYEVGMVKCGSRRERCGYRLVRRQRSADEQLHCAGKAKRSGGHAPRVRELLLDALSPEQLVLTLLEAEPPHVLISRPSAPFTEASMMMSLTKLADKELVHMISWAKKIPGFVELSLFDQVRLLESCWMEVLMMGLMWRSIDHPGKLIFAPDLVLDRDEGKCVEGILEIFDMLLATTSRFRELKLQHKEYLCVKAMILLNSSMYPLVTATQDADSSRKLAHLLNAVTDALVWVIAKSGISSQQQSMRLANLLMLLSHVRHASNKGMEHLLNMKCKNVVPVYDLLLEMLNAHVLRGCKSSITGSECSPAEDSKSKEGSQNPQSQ
Sequence of Retinoic acid receptor alpha (Homo sapiens) (P10276 whole entry, looked up): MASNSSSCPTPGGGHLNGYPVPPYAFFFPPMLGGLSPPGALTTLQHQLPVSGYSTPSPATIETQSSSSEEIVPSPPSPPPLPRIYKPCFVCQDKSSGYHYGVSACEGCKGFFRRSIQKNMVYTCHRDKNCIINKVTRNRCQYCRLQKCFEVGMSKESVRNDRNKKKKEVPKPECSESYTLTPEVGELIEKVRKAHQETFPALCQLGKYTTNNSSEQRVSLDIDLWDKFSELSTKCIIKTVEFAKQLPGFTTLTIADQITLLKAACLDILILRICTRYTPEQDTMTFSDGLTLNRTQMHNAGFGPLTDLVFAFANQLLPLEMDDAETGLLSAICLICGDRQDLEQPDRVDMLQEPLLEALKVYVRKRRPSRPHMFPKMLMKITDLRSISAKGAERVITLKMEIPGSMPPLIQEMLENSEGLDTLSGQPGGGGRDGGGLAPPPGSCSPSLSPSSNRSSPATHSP

One assay has as its target Estrogen receptor beta (Homo sapiens) (UniProt Q92731). Nature of the assay: OT_ER_ERbERb_0480: Odyssey Thera (OT) 8-hour HEK293T Protein-Complementation Assay for Estrogen Receptor-beta/-beta Homodimer (AID 2283357).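 Also: active means signal gain over DMSO baseline.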 In short, it runs like this:
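Cells (HEK293T, stable ER-beta LBD PCA pair) are treated 8 hours, fixed and Draq5-stained; signal is fluorescence intensity increase relative to vehicle, fitted in the gain direction.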
On to `COc1ccc(-c2coc3cc(O)cc(O)c3c2=O)cc1`, for which the half-maximal activity concentration (AC50) was 2.05 µM (active). On to `C=C1C[C@H]2[C@@H]3C=C(C)C4=CC(=O)CC[C@]4(C)[C@H]3CC[C@]2(C)[C@@]1(OC(C)=O)C(C)=O`, for which the result was inactive. On to `CCCCCCCCCCCC(=O)N(C)CC(=O)O`, for which the molecule was called inactive. Same read-out and setting: the result for `CC(=O)OCc1ccccc1` reads “inactive”. Consider `CCCCCCCOC(=O)c1ccc(O)cc1`, for which the half-maximal activity concentration (AC50) is 2.68 µM (active). As to `O=C(Nc1ccccc1)c1cc(Cl)ccc1O`, the call was inactive. In the case of `O=C(OCc1ccccc1)c1ccc(O)cc1`, the AC50 is 3.98 µM (active). The same measure, in the same setting: in the case of `c1ccc(Nc2cccc3ccccc23)cc1` it was 29.1 µM (active). Same read-out and setting: in the case of `Oc1ccccc1Cc1ccccc1O` it was 31.6 µM (active). As to `C[Si](C)(C)N[Si](C)(C)C`, the outcome was inactive. Same read-out and setting: in the case of `CC(C)c1ccc(O)c(C(C)C)c1` it was “inactive”.

Regarding `CC(CCC(=O)O)(c1ccc(O)cc1)c1ccc(O)cc1`, the concentration at half-maximal activity (AC50) is 31.8 µM (active). Regarding `CO[Si](C)(C)OC`, the call was inactive.

`CCCCCCCCCCCCc1ccc(O)cc1`: the AC50 was 0.853 µM (active). Regarding `Oc1ccc(-c2ccccc2)c(Cl)c1`, the molecule was classed as inactive. For the molecule `CCCCCCCCCCCCCCCCCCOS(=O)(=O)O`, the result was inactive. On the same count and under the same terms, in the case of `N#Cc1ccc(C(c2ccc(C#N)cc2)n2cncn2)cc1` it was “inactive”.

For another assay, the target named is Retinoic acid receptor alpha (Homo sapiens) (UniProt P10276). Nature of the assay: NVS_NR_hRAR_Antagonist: NovaScreen (NVS) Nuclear Receptor Binding Assay for human Retinoic Acid Alpha Receptor Antagonism (RAR) (AID 2283358). In short, it runs like this:
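TR-FRET, cell-free, antagonist format; 2 h incubation after dosing; DMSO = baseline; signal loss fitted; 25 uM duplicate primary, then conc. series.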
`CCCCC/C=C\C/C=C\CCCCCCCC(=O)O`: the result was inactive. As for `CCCCCCCCCC[N+](C)(CCCCCCCCCC)CCC[Si](OC)(OC)OC`, the molecule was classed as inactive.

As for `O=c1c(O)c(-c2ccc(O)cc2O)oc2cc(O)cc(O)c12`, the AC50 was 6.95 µM (active).

Turning to `CCCCCCCCCCCCCCCCCCOS(=O)(=O)O`, the outcome was inactive.

In the next assay the target is human Peroxisome Proliferator-activated Receptor alpha (PPARa), PPARA (gene 5465) (UniProt Q07869). Nature of the assay: NVS_NR_hPPARa: NovaScreen (NVS) Nuclear Receptor Binding Assay for human Peroxisome Proliferator-activated Receptor alpha (PPARa) (AID 2283359).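 Also: activity means loss of TR-FRET signal versus DMSO baseline.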 In short, it runs like this: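 Chemicals were first screened in duplicate at 25 uM, and active ones were retested across concentration series. Binding was monitored by TR-FRET one hour after dosing, with decreased signal against DMSO counted as activity.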
Sequence of human Peroxisome Proliferator-activated Receptor alpha (PPARa), PPARA (gene 5465) (Q07869 whole entry, looked up): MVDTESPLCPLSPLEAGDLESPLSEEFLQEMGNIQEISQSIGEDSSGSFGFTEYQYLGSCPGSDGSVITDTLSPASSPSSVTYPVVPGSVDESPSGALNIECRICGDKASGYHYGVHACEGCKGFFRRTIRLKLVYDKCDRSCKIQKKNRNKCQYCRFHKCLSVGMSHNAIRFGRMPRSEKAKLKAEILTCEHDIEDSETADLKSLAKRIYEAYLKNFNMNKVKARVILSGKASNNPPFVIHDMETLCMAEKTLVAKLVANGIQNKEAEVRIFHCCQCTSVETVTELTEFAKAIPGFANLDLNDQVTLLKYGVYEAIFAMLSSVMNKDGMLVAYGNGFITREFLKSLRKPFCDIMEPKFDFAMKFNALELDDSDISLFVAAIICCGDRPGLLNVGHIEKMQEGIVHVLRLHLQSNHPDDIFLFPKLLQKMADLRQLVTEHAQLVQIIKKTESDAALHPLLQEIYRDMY
With `CCCCCCCOC(=O)c1ccc(O)cc1`, the molecule was called inactive. As to `CCCCC/C=C\C/C=C\CCCCCCCC(=O)O`, the AC50 was 13.1 µM (active). For `CCCCCCCCCC[N+](C)(CCCCCCCCCC)CCC[Si](OC)(OC)OC`, the AC50 is 8.29 µM (active). As to `Oc1ccc(-c2ccccc2)c(Cl)c1`, the call was inactive.

Another assay has as its target Retinoic acid receptor alpha (Homo sapiens) (UniProt P10276). Nature of the assay: NVS_NR_hRARa_Agonist: NovaScreen (NVS) Nuclear Receptor Binding Assay for human Retinoic Acid Alpha Receptor Agonism (RAR) (AID 2283361). In short, it runs like this:
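Readout is time-resolved fluorescence resonance energy transfer after a 2 h exposure of cell-free extracted receptor protein. Initial testing used 25 uM in duplicate, with concentration-response follow-up for active chemicals.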
As for `CCCCCCCCCC[N+](C)(CCCCCCCCCC)CCC[Si](OC)(OC)OC`, the AC50 was 25 µM (active). Take `O=c1c(O)c(-c2ccc(O)cc2O)oc2cc(O)cc(O)c12`: the AC50 is 25 µM (active). In the case of `Oc1ccc(-c2ccccc2)c(Cl)c1`, the molecule was classed as inactive.

For the next assay, the target named is Glucocorticoid receptor (Homo sapiens) (UniProt P04150). Nature of the assay: NVS_NR_hGR: NovaScreen (NVS) Nuclear Receptor Binding Assay for human Glucocorticoid Receptor (GR) (AID 2283363).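 As to AC50: activity is loss of specific radioligand binding signal relative to DMSO.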 In short, it runs like this: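 Competitive displacement of a labelled ligand was measured on cell-free receptor preparations after 16 h exposure. Initial testing used 25 uM in duplicate with plate controls; confirmed actives went into concentration series.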
Sequence of Glucocorticoid receptor (Homo sapiens) (P04150 whole entry, looked up): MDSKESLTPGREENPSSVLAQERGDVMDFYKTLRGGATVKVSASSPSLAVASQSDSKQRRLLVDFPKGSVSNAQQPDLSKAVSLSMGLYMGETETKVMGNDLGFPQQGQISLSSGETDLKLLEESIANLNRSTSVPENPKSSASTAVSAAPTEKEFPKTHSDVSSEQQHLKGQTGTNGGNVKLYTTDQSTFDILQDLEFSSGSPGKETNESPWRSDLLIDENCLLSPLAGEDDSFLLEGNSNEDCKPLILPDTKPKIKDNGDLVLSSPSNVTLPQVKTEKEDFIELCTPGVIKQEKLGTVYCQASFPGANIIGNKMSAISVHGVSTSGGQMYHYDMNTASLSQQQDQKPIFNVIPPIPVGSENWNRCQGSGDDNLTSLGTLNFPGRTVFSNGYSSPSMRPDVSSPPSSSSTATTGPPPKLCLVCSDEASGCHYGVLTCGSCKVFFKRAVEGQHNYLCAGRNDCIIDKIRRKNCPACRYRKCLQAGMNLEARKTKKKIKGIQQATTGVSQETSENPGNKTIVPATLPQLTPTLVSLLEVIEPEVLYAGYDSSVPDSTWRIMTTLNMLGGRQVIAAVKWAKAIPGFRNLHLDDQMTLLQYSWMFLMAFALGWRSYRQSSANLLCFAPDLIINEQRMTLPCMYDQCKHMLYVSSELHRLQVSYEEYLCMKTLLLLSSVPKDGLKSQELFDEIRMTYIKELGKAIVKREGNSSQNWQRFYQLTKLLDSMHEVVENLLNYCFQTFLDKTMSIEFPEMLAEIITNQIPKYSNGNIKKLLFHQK
`C=C1C[C@H]2[C@@H]3C=C(C)C4=CC(=O)CC[C@]4(C)[C@H]3CC[C@]2(C)[C@@]1(OC(C)=O)C(C)=O`: the AC50 is 0.00144 µM (active).

For `CCCCCCCOC(=O)c1ccc(O)cc1`, the AC50 was 7.77 µM (active). Take `CCCCCCCCCC[N+](C)(CCCCCCCCCC)CCC[Si](OC)(OC)OC`: the outcome was inactive. For the molecule `O=c1c(O)c(-c2ccc(O)cc2O)oc2cc(O)cc(O)c12`, the AC50 was 25 µM (active).
